# From paper PMC5540273 (PLoS ONE, 2017)
# Several values for one entry are separate records, joined by “and”; a condition that tells them apart may be missing. Equal values may be shown once. Read-outs that look alike come from different tables or passages of the source.
# Columns and labels:
# Conditions in all cases: concentration: 1 μM, replicates: in singlicate, n = 1
# TSSK3 = test system: TSSK3
# TTK = test system: TTK
# TXK = test system: TXK
# [1] = test system: TYK2(JH1domain-catalytic)
# [2] = test system: TYK2(JH2domain-pseudokinase)
# TYRO3 = test system: TYRO3
# ULK1 = test system: ULK1
# ULK2 = test system: ULK2
# ULK3 = test system: ULK3
# VEGFR2 = test system: T1, VEGFR2
# T1 construct: gene KDR
# 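Also: KINOMEscan kinase panel screen.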
compound,measurement,setting,value
NS(=O)(=O)c1cccc(-c2ccc3nccc(-c4cccc(S(N)(=O)=O)c4)c3c2)c1 [GW867253],%Inh,TSSK3,0%
same,%Inh,TTK,0%
same,%Inh,TXK,5%
same,%Inh,[1],0%
same,%Inh,[2],39%
same,%Inh,TYRO3,0%
same,%Inh,ULK1,12%
same,%Inh,ULK2,81%
same,%Inh,ULK3,18%
same,%Inh,VEGFR2,4%
O=C(NCCNc1ccnc(Nc2ccc(F)cc2)n1)c1cc2ccccc2s1 [GSK1379874],%Inh,TSSK3,22%
same,%Inh,TTK,0%
same,%Inh,TXK,100%
same,%Inh,[1],0%
same,%Inh,[2],21%
same,%Inh,TYRO3,0%
same,%Inh,ULK1,3%
same,%Inh,ULK2,0%
same,%Inh,ULK3,1%
same,%Inh,VEGFR2,0%
Cc1nnc(-c2ccc3occ(-c4ccc(C(C)O)cc4)c3c2)o1 (stereo not drawn),%Inh,TSSK3,1%
same,%Inh,TTK,8%
same,%Inh,TXK,4%
same,%Inh,[1],0%
same,%Inh,[2],2%
same,%Inh,TYRO3,6%
same,%Inh,ULK1,1%
same,%Inh,ULK2,2%
same,%Inh,ULK3,6%
same,%Inh,VEGFR2,0%
Cc1cn2c(=O)cc(N3CCOCC3)nc2n1Cc1cccc(Cl)c1Cl [GSK2334006],%Inh,TSSK3,29%
same,%Inh,TTK,0%
same,%Inh,TXK,8%
same,%Inh,[1],19%
same,%Inh,[2],18%
same,%Inh,TYRO3,7%
same,%Inh,ULK1,0%
same,%Inh,ULK2,0%
same,%Inh,ULK3,7%
same,%Inh,VEGFR2,8%
Cc1c(Cn2c(C)nn3c(=O)cc(N4CCOC(C)C4)nc23)cccc1C(F)(F)F (stereo not drawn) [GSK2344444],%Inh,TSSK3,0%
same,%Inh,TTK,6%
same,%Inh,TXK,0%
same,%Inh,[1],13%
same,%Inh,[2],0%
same,%Inh,TYRO3,0%
same,%Inh,ULK1,34%
same,%Inh,ULK2,0%
same,%Inh,ULK3,15%
same,%Inh,VEGFR2,0%
COc1ccc(Nc2ncc(C#N)c(Nc3ccccc3C(N)=O)n2)cc1N1CCN(C)CC1.Cl [GSK1558669],%Inh,TSSK3,79%
same,%Inh,TTK,99.5%
same,%Inh,TXK,84%
same,%Inh,[1],99.8%
same,%Inh,[2],99.7%
same,%Inh,TYRO3,35%
same,%Inh,ULK1,100%
same,%Inh,ULK2,100%
same,%Inh,ULK3,100%
same,%Inh,VEGFR2,100%
c1ccc(-c2cc(-c3c[nH]nc3-c3ccccn3)ccn2)cc1 [GW576604],%Inh,TSSK3,2%
same,%Inh,TTK,0%
same,%Inh,TXK,0%
same,%Inh,[1],13%
same,%Inh,[2],26%
same,%Inh,TYRO3,0%
same,%Inh,ULK1,0%
same,%Inh,ULK2,0%
same,%Inh,ULK3,0%
same,%Inh,VEGFR2,0%
COc1cc2ncn(-c3cc(OCc4sccc4Cl)c(C(N)=O)s3)c2cc1OC [GSK448459],%Inh,TSSK3,10%
same,%Inh,TTK,5%
same,%Inh,TXK,0%
same,%Inh,[1],22%
same,%Inh,[2],19%
same,%Inh,TYRO3,0%
same,%Inh,ULK1,17%
same,%Inh,ULK2,0%
same,%Inh,ULK3,19%
same,%Inh,VEGFR2,0%
Cl.Oc1cccc(Nc2ccnc3cc(-c4ccncc4)ccc23)c1 [GW494601],%Inh,TSSK3,6%
same,%Inh,TTK,39%
same,%Inh,TXK,97.6%
same,%Inh,[1],93.1%
same,%Inh,[2],49%
same,%Inh,TYRO3,82%
same,%Inh,ULK1,0%
same,%Inh,ULK2,0%
same,%Inh,ULK3,31%
same,%Inh,VEGFR2,95.4%
CCc1ccnc(/C=C/c2n[nH]c3cc(Sc4ccccc4C(=O)NC)ccc23)c1,%Inh,TSSK3,0%
same,%Inh,TTK,0%
same,%Inh,TXK,0%
same,%Inh,[1],11%
same,%Inh,[2],0%
same,%Inh,TYRO3,0%
same,%Inh,ULK1,3%
same,%Inh,ULK2,31%
same,%Inh,ULK3,9%
same,%Inh,VEGFR2,99.9%
COc1ccc(COc2cc(-n3cnc4ccccc43)sc2C(N)=O)cc1 [GSK1024304],%Inh,TSSK3,17%
same,%Inh,TTK,6%
same,%Inh,TXK,20%
same,%Inh,[1],4%
same,%Inh,[2],0%
same,%Inh,TYRO3,0%
same,%Inh,ULK1,15%
same,%Inh,ULK2,0%
same,%Inh,ULK3,0%
same,%Inh,VEGFR2,0%
CN(C(=O)c1ccc(-c2cc(-c3c[nH]nc3-c3ccccn3)ccn2)cc1)C1CCOCC1 [GW810083],%Inh,TSSK3,33%
same,%Inh,TTK,0%
same,%Inh,TXK,0%
same,%Inh,[1],12%
same,%Inh,[2],25%
same,%Inh,TYRO3,0%
same,%Inh,ULK1,5%
same,%Inh,ULK2,14%
same,%Inh,ULK3,12%
same,%Inh,VEGFR2,0%
Fc1ccc(-c2ncn(CCCN3CCOCC3)c2-c2cccnc2)cc1 [SB-211743],%Inh,TSSK3,0%
same,%Inh,TTK,15%
same,%Inh,TXK,0%
same,%Inh,[1],0%
same,%Inh,[2],7%
same,%Inh,TYRO3,0%
same,%Inh,ULK1,4%
same,%Inh,ULK2,2%
same,%Inh,ULK3,18%
same,%Inh,VEGFR2,0%
CCCCCc1nc2c(N)ncnc2n1CCCCC [SKF-97255],%Inh,TSSK3,0%
same,%Inh,TTK,0%
same,%Inh,TXK,12%
same,%Inh,[1],7%
same,%Inh,[2],9%
same,%Inh,TYRO3,0%
same,%Inh,ULK1,12%
same,%Inh,ULK2,12%
same,%Inh,ULK3,11%
same,%Inh,VEGFR2,0%
COc1ccc(Nc2nccc(N3CCC(NC(=O)Nc4cc(C)ccc4C)C3)n2)cc1 (stereo not drawn) [GSK1379741],%Inh,TSSK3,9%
same,%Inh,TTK,0%
same,%Inh,TXK,0%
same,%Inh,[1],0%
same,%Inh,[2],23%
same,%Inh,TYRO3,0%
same,%Inh,ULK1,15%
same,%Inh,ULK2,0%
same,%Inh,ULK3,12%
same,%Inh,VEGFR2,0%
CC(C)(CN)c1nc(-c2ccc(Cl)c(O)c2)c(-c2ccncc2)[nH]1.O=C(O)C(F)(F)F [SB-477794],%Inh,TSSK3; 1 µM,6% and 16%
same,%Inh,TTK,0%
same,%Inh,TXK; 1 µM,100% and 96.2%
same,%Inh,[1]; 1 µM,59% and 16%
same,%Inh,[2]; 1 µM,73% and 41%
same,%Inh,TYRO3; 1 µM,12% and 34%
same,%Inh,ULK1; 1 µM,19% and 0%
same,%Inh,ULK2,0%
same,%Inh,ULK3; 1 µM,16% and 2%
same,%Inh,VEGFR2; 1 µM,86% and 83%
CCn1cnc2c(N)ncnc21 [GW345098],%Inh,TSSK3,6%
same,%Inh,TTK,0%
same,%Inh,TXK,8%
same,%Inh,[1],23%
same,%Inh,[2],0%
same,%Inh,TYRO3,32%
same,%Inh,ULK1,0%
same,%Inh,ULK2,21%
same,%Inh,ULK3,0%
same,%Inh,VEGFR2,0%
NCCNS(=O)(=O)c1ccc(-c2ccnc3[nH]ccc23)cc1 [GSK977617],%Inh,TSSK3; 1 µM,34% and 22%
same,%Inh,TTK; 1 µM,36% and 30%
same,%Inh,TXK; 1 µM,10% and 0%
same,%Inh,[1]; 1 µM,84% and 79%
same,%Inh,[2]; 1 µM,38% and 30%
same,%Inh,ULK1; 1 µM,93.8% and 83%
same,%Inh,ULK2; 1 µM,39% and 33%
same,%Inh,ULK3; 1 µM,64% and 35%
same,%Inh,VEGFR2; 1 µM,7% and 24%
Cl.Cl.Cl.Fc1ccc(-c2ncn(C3CCNCC3)c2-c2ccnc(Nc3ccccc3)n2)cc1 [SB-238039],%Inh,TSSK3; 1 µM,19% and 5%
same,%Inh,TTK; 1 µM,15% and 3%
same,%Inh,TXK; 1 µM,3% and 0%
same,%Inh,[1]; 1 µM,35% and 0%
same,%Inh,[2]; 1 µM,18% and 0%
same,%Inh,TYRO3; 1 µM,0% and 12%
same,%Inh,ULK1; 1 µM,28% and 6%
same,%Inh,ULK2; 1 µM,21% and 29%
same,%Inh,ULK3; 1 µM,24% and 26%
same,%Inh,VEGFR2; 1 µM,0% and 9%
